Here are results for 6 molecules from PubChem BioAssay (NCATS).

Results filed as inconclusive are left out. Calls of active or inactive are those of the source. Unless noted, calls come from the whole dose curve; as a rule, active = well fitted curve in the direction sought with a large enough effect; inconclusive = small, poorly fitted or top-dose-only effect, or another doubt; inactive = no such curve, though single readings can be large; an effect the other way counts as inactive or inconclusive.

Experiment [1] deals with Glucocorticoid receptor (Homo sapiens) (UniProt P04150). In words: qHTS assay for small molecule agonists of glucocorticoid receptor signaling (AID 588532; active = well fitted curve in the direction sought with a large enough effect in the signal ratio, with a control signal flat; the % refers to the signal ratio;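 note: 100% = dexamethasone at 0.1 µM and 0% = DMSO only wells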). The note with it: HeLa MMTV-bla, beta-lactamase ratio, agonist, 18 h; activation: stronger effect = higher value, percent of dexamethasone control, DMSO zero. The gist of the method: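 HeLa GRE-bla reporter cells; 18 h compound exposure at 37 C; 2 h CCF4 loading at room temperature; fluorescence at 460 and 530 nm; EC50 by Hill equation.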
(In general: In qHTS, concentration-response curves come from the screen itself.)

Experiment [2] has as its target Peroxisome proliferator-activated receptor delta (Homo sapiens) (UniProt Q03181). As to the kind of experiment: qHTS assay for small molecule agonists of peroxisome proliferator-activated receptor delta signaling (AID 588534; calls by dose curve;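 note: 0% = DMSO basal wells and 100% = positive control agonist at 10 µM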). The gist of the method:
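Reporter cells were plated and held 5 hrs at 37 C before compounds were added. After 18 hrs at 37 C, CCF4 dye was loaded for 2 hrs at RT and fluorescence measured.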

Experiment [3] is described as follows: qHTS assay for small molecule antagonists of peroxisome proliferator-activated receptor delta signaling (AID 588535).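 Note: cells co-treated with a PPAR-delta agonist as stimulator during compound exposure.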 The following applies: HEK293T PPARd-UAS-bla, beta-lactamase FRET ratio, 18 h; 460 nm channel. The gist of the method: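 Cells were seeded at 4000 per well in assay medium containing 2% charcoal/dextran FBS and held 5 hrs at 37 C. Compounds were then added for 18 hrs. CCF4 substrate was applied for 2 hrs at room temperature before fluorescence reading.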

Experiment [4] addresses Vitamin D3 receptor (Homo sapiens) (UniProt P11473). In words: qHTS assay for small molecule antagonists of vitamin D receptor signaling (AID 588541; calls by dose curve;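 note: receptor activated by calcitriol during compound treatment; series mostly up to about 77 µM; % is set by controls: 0 for no effect and ±100 for the full control effect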). The gist of the method: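 VDR-UAS-bla HEK293T cells in 2% charcoal-stripped FBS were stimulated with 1-alpha,25-dihydroxyvitamin D3 (3 nM final) plus compound for 16 h at 37 C. The beta-lactamase CCF4 readout was normalized to 50 nM agonist and DMSO, and Hill fits gave IC50.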

Experiment [5] has the same target. As to the kind of experiment: qHTS assay for small molecule agonists of vitamin D receptor signaling (AID 588543; calls by dose curve;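 note: 0% = DMSO basal and 100% = reference agonist control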). Put shortly:
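β-lactamase reporter, VDR-UAS-bla HEK293T, agonist mode. Cells plated 5 h at 37 °C, compound titration 16 h at 37 °C, CCF4 dye 2 h RT, ratio 460/530 nm. Hill fit → EC50, efficacy vs 50 nM 1α,25-(OH)2D3.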

Experiment [6] addresses Thyroid hormone receptor beta (Homo sapiens) (UniProt P10828). As to the kind of experiment: qHTS assay for small molecule agonists of thyroid hormone receptor beta signaling (AID 588545; calls by dose curve;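 note: 0% = DMSO only and 100% = 10 nM T3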). The gist of the method: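 Compounds were tested as agonists in TR-UAS-bla-GripTite HEK 293 cells. After 18 hrs at 37 C, CCF4 substrate was added and fluorescence read after 2 hrs at room temperature.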

Experiment [7] has the same target. As to the kind of experiment: qHTS assay for small molecule antagonists of thyroid hormone receptor beta signaling (AID 588547; active = well fitted inhibition curve with a large enough effect in the signal ratio, with a control signal flat, not every such curve was filed as active; the % refers to the signal ratio;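 note: cells stimulated with 0.4 nM T3 agonist during compound exposure; series mostly up to about 77 µM; % is set by controls: 0 for no effect and ±100 for the full control effect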). The note with it: TR-UAS-bla HEK293, beta-lactamase ratio, antagonist mode, 18 h. Put shortly:
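TR-UAS-bla GripTite HEK293 cells in 2% charcoal/dextran FBS medium; compounds 0.59 nM to 92 uM with T3 at 0.4nM final, 18 h at 37 C. Beta-lactamase read by CCF4 fluorescence (460/530 nm); Hill fits gave IC50 and efficacy.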

Experiment [8] in a line: qHTS assay for environmental chemicals that activate the Aryl hydrocarbon Receptor (AhR) signaling pathway (AID 651777). Note: % of control where 0% means no effect; nearly all actives have a fitted effect of over 15% in size. The note with it: 1A2-DRE human hepatoma cells, luciferase, 24 h; activation: stronger effect = higher value. The gist of the method: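 Induction of CYP1A2 transcription through AhR is detected by luciferase in 1A2-DRE hepatoma cells. Compounds or DMSO act for 24 hr at 37 C before a 30 min One-Glo step at room temperature.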

The target of experiment [9] is Peroxisome proliferator-activated receptor alpha (Homo sapiens) (UniProt Q07869). In words: qHTS assay for small molecule agonists of the peroxisome proliferator-activated receptor alpha (PPARalpha) signaling pathway (AID 651778). Note: % of control where 0% means no effect. The note with it: PathHunter PPARalpha complementation, chemiluminescence, 6 h; max response: stronger effect = higher value. The gist of the method: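 Enzyme-fragment complementation assay in which ligand-bound PPARalpha translocates and forms an active enzyme that generates chemiluminescence. Cells were plated overnight, exposed to compound for 6 hr at 37 C, and then given detection reagent for 60 min at room temperature.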

The nature of experiment [10]: qHTS assay for small molecule agonists of the antioxidant response element (ARE) signaling pathway measured by Nrf2-dependant transcriptional activity (AID 720636; active = well fitted curve in the direction sought with a large enough effect in the repeat runs; an effect the other way counts as inactive or inconclusive;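 note: HepG2 cells with an ARE-driven luciferase reporter; % of control where 0% means no effect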). Put shortly: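 We exposed ARE-luc HepG2 cells, seeded in assay medium with 1% dialyzed FBS and allowed 6 hr to adhere, to test compounds overnight (16 hr, 37 C) before measuring luciferase with ONE-Glo.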

The nature of experiment [11]: qHTS assay for small molecule agonists of the antioxidant response element (ARE) signaling pathway measured by Nrf2-dependant transcriptional activity - cell viability counter screen (AID 720653; active = well fitted curve in the direction sought with a large enough effect in the repeat runs; an effect the other way counts as inactive or inconclusive; note: % is set by controls: 0 for no effect and ±100 for the full control effect). The note with it: ARE-bla HepG2 viability, CellTiter-Glo ATP luminescence, 16 h; max response: stronger effect = lower value. The gist of the method: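 ARE-bla HepG2 cells treated with compounds for 16 h at 37C; this counter screen measures viability as intracellular ATP by CellTiter-Glo luminescence after 30 min at room temperature.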

Experiment [12] is described as follows: qHTS assay for cell viability of HEK293 cells (AID 743288). Note: % is set by controls: 0 for no effect and ±100 for the full control effect; nearly all actives have a fitted effect of over 50% in size. The following applies: ATP luminescence (CellTiter-Glo), 18 h; max response: stronger effect = lower value. Put shortly:
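Environmental chemicals tested in qHTS format against parental HEK293 cells; 18 h treatment, 37 C; read-out ATP luminescence (CellTiter-Glo), 30 min RT development.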

Experiment [13] can be described thus: qHTS assay for cell viability of the p53RE-bla HCT-116 cell line (AID 743292). Note: % is set by controls: 0 for no effect and ±100 for the full control effect; nearly all actives have a fitted effect of over 55% in size. Put shortly: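 In this qHTS counter-screen, metabolically competent p53RE-bla HCT-116 cells were counted via their ATP content. Compounds were applied for 16 h at 37 C and luciferase-coupled luminescence was measured.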
The target of experiment [14] is Peroxisome proliferator-activated receptor gamma (Homo sapiens) (UniProt P37231). In words: qHTS assay for small molecule agonists of peroxisome proliferator-activated receptor gamma signaling (AID 588536; active = well fitted curve in the direction sought with a large enough effect in the signal ratio, with a control signal flat, not every such curve was filed as active; the % refers to the signal ratio;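 note: 0% = DMSO basal wells and 100% = rosiglitazone at 2 µM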). The gist of the method:
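GeneBLAzer PPAR-gamma-UAS-bla HEK293 cells in 1% charcoal/dextran-treated FBS medium were treated 16 h at 37 C with compounds. Beta-lactamase activity was read by CCF4 ratio (460/530 nm). Response was normalized to 2 uM rosiglitazone (100%) and DMSO, then Hill-fitted for EC50 and efficacy.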

For experiment [15] the target is unchanged. As to the kind of experiment: qHTS assay for small molecule antagonists of peroxisome proliferator-activated receptor gamma signaling (AID 588537; active = well fitted inhibition curve with a large enough effect in the signal ratio, with a control signal flat, not every such curve was filed as active; the % refers to the signal ratio;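 note: reporter cells co-stimulated with 50 nM rosiglitazone agonist during compound treatment; % of control where 0% means no effect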). Put shortly:
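Step one: plate 3000 HEK293 UAS-bla cells per well in medium with 1% stripped serum and hold 6-6.5 h at 37 C. Step two: add compound and 50 nM agonist for 16 h. Step three: CCF4 loading, fluorescence read.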

Experiment [16] addresses Retinoic acid receptor RXR-alpha (Homo sapiens) (UniProt P19793). In words: qHTS assay for small molecule agonists of retinoid X receptor alpha signaling (AID 588544; calls by dose curve;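 note: 0% = DMSO basal wells and 100% = reference agonist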).
Experiment [17] can be described thus: qHTS assay for small molecule antagonists of retinoid X receptor alpha signaling (AID 588546; active = well fitted inhibition curve with a large enough effect in the signal ratio, with a control signal flat, not every such curve was filed as active; the % refers to the signal ratio). The note with it: HEK293T RXRa-UAS-bla, beta-lactamase ratio, antagonist mode; measured here: W530 green channel, cytotoxicity proxy. Put shortly:
(§1)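 Beta-lactamase reporter inhibition, read as CCF4 fluorescence ratio (ex 405, em 460/530 nm) after 2 h at RT. HEK293T UAS-bla cells, 2500/well, were stimulated with 9-cis-RA at 500 or 100 nM final alongside test compound for 18 h at 37 C.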

Experiment [18] in a line: qHTS assay for small molecule activators of the p53 signaling pathway (AID 651743; active = well fitted activation curve with a large enough effect in the signal ratio, not every such curve was filed as active; the % refers to the signal ratio; note: series mostly up to about 92 µM; % of control where 0% means no effect). The following applies: HCT-116 p53RE-bla, beta-lactamase FRET ratio, 16 h; activation: stronger effect = higher value. Put shortly: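 HCT-116 p53RE-bla, 4,000 cells/well; 5 h settle; cpd/DMSO 16 h, 37 C; LiveBLAzer B/G 2 h RT; fluorescence intensity.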
Experiment [19] concerns the target Nuclear receptor subfamily 1 group I member 2 (Rattus norvegicus) (UniProt Q9R1A7). In words: qHTS assay for small molecule activators of the rat pregnane X receptor (rPXR) signaling pathway (AID 651751; call rule not given here; note: 0% is about no effect). The note with it: rPXR reporter cells, luciferase (One-Glo), 24 h.
Experiment [20] has as its target Retinoic acid receptor RXR-alpha (Homo sapiens) (UniProt P19793). In words: qHTS assay for small molecule antagonists of retinoid X receptor alpha signaling (AID 588546).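 Note: cells stimulated with 9-cis-retinoic acid as agonist; % is set by controls: 0 for no effect and ±100 for the full control effect.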 The following applies: HEK293T RXRa-UAS-bla, beta-lactamase ratio, antagonist mode. The gist of the method:
as §1

Chain of Peroxisome proliferator-activated receptor delta (Homo sapiens) (Q03181 whole entry, looked up): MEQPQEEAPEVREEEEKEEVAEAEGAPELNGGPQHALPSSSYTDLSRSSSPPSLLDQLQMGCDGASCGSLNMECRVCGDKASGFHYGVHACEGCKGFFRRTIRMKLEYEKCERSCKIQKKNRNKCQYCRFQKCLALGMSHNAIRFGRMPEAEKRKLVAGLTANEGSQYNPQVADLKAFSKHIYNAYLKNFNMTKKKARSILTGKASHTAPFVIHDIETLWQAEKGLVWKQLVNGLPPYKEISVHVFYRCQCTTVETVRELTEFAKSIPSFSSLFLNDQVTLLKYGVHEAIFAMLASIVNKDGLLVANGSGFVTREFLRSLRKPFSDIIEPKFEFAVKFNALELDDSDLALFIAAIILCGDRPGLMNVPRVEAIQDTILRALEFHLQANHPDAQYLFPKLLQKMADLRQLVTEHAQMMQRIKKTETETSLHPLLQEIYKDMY
Chain of Nuclear receptor subfamily 1 group I member 2 (Rattus norvegicus) (Q9R1A7 whole entry, looked up): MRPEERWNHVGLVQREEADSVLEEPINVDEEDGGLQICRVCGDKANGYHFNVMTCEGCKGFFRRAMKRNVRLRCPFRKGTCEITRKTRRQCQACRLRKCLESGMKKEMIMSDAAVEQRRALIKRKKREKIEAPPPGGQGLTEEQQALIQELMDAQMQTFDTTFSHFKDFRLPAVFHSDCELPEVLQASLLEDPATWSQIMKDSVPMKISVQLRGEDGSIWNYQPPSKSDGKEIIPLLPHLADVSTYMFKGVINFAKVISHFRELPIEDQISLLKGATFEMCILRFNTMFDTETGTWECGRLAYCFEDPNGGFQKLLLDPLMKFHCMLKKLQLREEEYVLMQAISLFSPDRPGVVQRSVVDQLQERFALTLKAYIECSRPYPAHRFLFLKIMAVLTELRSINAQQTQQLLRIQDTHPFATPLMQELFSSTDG
Chain of Peroxisome proliferator-activated receptor alpha (Homo sapiens) (Q07869 whole entry, looked up, the tested form may be a part): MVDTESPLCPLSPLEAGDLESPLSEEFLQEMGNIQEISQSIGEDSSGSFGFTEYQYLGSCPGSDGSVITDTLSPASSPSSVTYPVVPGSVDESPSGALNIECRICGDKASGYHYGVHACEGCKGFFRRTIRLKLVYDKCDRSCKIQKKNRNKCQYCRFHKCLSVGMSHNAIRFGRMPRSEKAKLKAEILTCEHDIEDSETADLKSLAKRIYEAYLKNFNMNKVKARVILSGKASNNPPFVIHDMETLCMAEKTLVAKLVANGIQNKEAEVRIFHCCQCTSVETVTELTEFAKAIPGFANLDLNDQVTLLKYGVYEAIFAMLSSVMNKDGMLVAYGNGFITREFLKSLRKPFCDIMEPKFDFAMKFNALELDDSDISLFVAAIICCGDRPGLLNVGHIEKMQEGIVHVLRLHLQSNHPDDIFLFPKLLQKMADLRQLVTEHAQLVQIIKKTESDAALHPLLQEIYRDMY
Chain of Thyroid hormone receptor beta (Homo sapiens) (P10828 whole entry, looked up): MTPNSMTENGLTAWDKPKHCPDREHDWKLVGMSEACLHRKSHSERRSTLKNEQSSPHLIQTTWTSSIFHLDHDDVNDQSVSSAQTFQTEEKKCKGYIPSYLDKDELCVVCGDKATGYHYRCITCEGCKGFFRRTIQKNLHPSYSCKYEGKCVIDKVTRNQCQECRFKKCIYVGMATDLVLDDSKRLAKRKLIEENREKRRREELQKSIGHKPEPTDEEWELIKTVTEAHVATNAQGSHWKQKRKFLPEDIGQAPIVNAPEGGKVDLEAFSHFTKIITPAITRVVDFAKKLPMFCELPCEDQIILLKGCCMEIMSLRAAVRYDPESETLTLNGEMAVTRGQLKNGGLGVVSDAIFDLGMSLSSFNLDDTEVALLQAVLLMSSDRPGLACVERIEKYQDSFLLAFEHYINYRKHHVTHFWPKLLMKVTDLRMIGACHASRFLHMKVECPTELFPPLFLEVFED
Chain of Retinoic acid receptor RXR-alpha (Homo sapiens) (P19793 whole entry, looked up): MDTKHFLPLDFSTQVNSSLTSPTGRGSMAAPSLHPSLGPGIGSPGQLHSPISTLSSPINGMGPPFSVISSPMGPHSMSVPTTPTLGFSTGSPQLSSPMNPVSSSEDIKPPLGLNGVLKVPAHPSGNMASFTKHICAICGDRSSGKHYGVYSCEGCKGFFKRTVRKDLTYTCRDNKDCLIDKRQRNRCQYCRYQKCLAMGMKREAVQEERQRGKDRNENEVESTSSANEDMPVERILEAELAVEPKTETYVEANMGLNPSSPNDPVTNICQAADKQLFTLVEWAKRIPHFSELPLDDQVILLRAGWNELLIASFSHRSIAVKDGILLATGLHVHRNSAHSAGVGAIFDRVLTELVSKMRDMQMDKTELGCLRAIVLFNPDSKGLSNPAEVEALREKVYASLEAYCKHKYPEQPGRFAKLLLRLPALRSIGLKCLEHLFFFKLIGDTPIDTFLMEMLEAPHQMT
Chain of Glucocorticoid receptor (Homo sapiens) (P04150 whole entry, looked up): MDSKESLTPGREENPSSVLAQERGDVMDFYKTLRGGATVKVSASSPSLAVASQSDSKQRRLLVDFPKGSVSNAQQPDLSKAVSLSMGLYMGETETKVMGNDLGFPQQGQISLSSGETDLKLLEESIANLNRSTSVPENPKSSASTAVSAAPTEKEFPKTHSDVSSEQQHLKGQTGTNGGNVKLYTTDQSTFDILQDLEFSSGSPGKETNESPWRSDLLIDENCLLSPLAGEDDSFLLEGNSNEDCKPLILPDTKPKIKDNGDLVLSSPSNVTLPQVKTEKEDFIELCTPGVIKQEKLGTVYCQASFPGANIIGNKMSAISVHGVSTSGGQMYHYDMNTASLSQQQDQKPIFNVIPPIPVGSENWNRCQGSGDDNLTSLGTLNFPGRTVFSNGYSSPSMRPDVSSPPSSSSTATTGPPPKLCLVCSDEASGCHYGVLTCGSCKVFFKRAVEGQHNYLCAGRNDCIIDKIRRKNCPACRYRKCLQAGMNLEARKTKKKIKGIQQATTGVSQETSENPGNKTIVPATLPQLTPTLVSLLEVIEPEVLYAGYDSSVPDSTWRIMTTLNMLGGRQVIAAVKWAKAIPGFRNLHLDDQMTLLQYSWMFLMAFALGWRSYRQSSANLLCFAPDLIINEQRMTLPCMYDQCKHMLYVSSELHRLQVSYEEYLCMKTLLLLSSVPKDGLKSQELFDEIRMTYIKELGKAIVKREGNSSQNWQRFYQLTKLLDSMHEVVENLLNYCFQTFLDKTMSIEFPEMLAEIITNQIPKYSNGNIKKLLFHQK
Chain of Peroxisome proliferator-activated receptor gamma (Homo sapiens) (P37231 whole entry, looked up): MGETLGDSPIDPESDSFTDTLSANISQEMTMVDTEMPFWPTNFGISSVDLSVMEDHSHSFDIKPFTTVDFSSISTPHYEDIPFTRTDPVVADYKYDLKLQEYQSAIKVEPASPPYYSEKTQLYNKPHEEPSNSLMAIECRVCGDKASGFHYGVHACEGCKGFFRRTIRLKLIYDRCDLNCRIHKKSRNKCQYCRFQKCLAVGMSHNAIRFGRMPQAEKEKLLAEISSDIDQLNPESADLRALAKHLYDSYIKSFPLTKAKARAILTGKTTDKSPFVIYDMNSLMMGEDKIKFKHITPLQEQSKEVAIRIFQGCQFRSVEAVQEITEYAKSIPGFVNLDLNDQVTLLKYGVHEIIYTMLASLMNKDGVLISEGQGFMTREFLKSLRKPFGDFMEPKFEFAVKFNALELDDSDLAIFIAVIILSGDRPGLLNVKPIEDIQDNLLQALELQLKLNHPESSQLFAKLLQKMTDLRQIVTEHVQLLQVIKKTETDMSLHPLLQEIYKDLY
Chain of Vitamin D3 receptor (Homo sapiens) (P11473 whole entry, looked up): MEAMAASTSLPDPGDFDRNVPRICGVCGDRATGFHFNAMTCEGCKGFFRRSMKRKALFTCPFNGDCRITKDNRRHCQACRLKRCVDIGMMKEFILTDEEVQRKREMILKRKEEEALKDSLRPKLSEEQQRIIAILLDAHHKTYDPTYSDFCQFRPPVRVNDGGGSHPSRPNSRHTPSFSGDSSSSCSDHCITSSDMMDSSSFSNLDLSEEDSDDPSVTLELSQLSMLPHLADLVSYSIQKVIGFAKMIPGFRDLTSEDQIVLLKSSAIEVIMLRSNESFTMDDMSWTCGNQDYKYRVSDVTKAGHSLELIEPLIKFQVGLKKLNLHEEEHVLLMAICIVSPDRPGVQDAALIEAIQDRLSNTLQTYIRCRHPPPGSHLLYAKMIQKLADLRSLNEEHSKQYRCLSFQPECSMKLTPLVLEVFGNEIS

`CC(C)Oc1cc(-n2nc(C(C)(C)C)oc2=O)c(Cl)cc1Cl`: the activation is 12% (inactive) in experiment [1] and 0.842% (inactive) in [8]. For the same molecule, the outcome in [2] and in experiment [5] was inactive. Besides, the max response in experiment [3] was 22.7%; in experiment [9], 0.863% (inactive); in [11], -16% (inactive); in [12], -26.7% (inactive). Also, the Potency result in experiment [4], in experiment [6], in experiment [10] and in experiment [13] was “inactive” throughout. Further, the activity change % (negative = inhibition) in [7] is -6.22% (inactive).
In the case of `Nc1c(Cl)c(F)nc(OCC(=O)O)c1Cl`, the activation in experiment [1] was -4.31% (inactive); in experiment [18], 0.955% (inactive); in experiment [8] it was 1.14% (inactive). For the same molecule, the Potency entry in experiment [14], in experiment [15], in experiment [4], in [16], in [10] and in experiment [13] was “inactive” throughout. In addition, the outcome in [5] was inactive. Besides, the max response was -12.1% in experiment [17]; 0.318% (inactive) in experiment [9]; 1.18% (inactive) in experiment [11]; 4.54% (inactive) in [12]; -2.68% (inactive) in experiment [19]. In experiment [7], the activity change % (negative = inhibition) was 11.1% (inactive).
With `Cc1cccc2sc3nncn3c12`, the molecule was called inactive in experiment [2]. In addition, the max response in experiment [3] was 26.1%; in [17], -10.6%; in experiment [20], 2.1% (inactive); in experiment [9], -0.811% (inactive); in experiment [11] it was 0.787% (inactive); in [12], -3.66% (inactive). For the same molecule, the Potency result in [14], in experiment [16], in [6] and in experiment [13] was “inactive” in each case. Further, in [7], the activity change % (negative = inhibition) was 6.25% (inactive). Further, the figures for the activation in experiment [18] and in experiment [8] were 2.35% (inactive) and -0.0294% (inactive), respectively.
In the case of `Clc1ccc(C2(Cn3cncn3)CC(Br)CO2)c(Cl)c1` (stereo not drawn), the results for the activation in experiment [1], in [18] and in [8] were -0.813% (inactive), 1.75% (inactive) and 0.536% (inactive), respectively. The call in experiment [2] and in experiment [5] was inactive. In addition, the max response was 30.9% in experiment [3]; -1.33% in [17]; -17.6% (inactive) in experiment [20]; 0.204% (inactive) in experiment [9]; -3.86% (inactive) in [11]; -20.3% (inactive) in [12]. Further, the Potency entry in experiment [14], in experiment [15], in experiment [4], in experiment [16], in experiment [6] and in experiment [10] was “inactive” each time. Besides, the Potency result in experiment [13] is “inactive”. Besides, the activity change % (negative = inhibition) in experiment [7] was -0.525% (inactive).
Take `CCOC(=O)C(Cl)Cc1cc(-n2nc(C)n(C(F)F)c2=O)c(F)cc1Cl` (stereo not drawn): the activation was -0.667% (inactive) in [1], 1.44% (inactive) in [18] and 1.53% (inactive) in [8]. For the same molecule, the call in experiment [2] and in [5] was inactive. The max response in experiment [3] is 64.4%; in [17], 13.3%; in experiment [20] it was -48.3% (inactive); in [9], 11% (inactive); in experiment [11], -4.81% (inactive); in experiment [12], -19.9% (inactive). Moreover, in experiment [19], the max response was -2.22% (inactive). Further, the Potency result in experiment [14], in experiment [4], in [16], in experiment [6], in experiment [10] and in experiment [13] was “inactive” throughout. In addition, the activity change % (negative = inhibition) in experiment [7] was 18.6% (inactive).
As to `CCCCOCN(C(=O)CCl)c1c(CC)cccc1CC`, the activation in experiment [1] is -1.18% (inactive); in [18] it was -3.79% (inactive); in experiment [8], -2.46% (inactive). The call in experiment [2] and in experiment [5] was inactive. Besides, the Potency result in [6] and in experiment [13] was “inactive” each time. Further, in experiment [7], the activity change % (negative = inhibition) is -14.9% (inactive). Also, the max response in experiment [9] is 0.0844% (inactive); in experiment [11], -23.8% (inactive); in experiment [12], -23.1% (inactive); in [19], 3.67% (inactive).
